Records with an inconclusive call do not appear. Activity calls are given as the source filed them. The call rests on the fitted dose curve; in most records, active means well fitted inhibition curve with a large enough effect; inconclusive means small, poorly fitted or top-dose-only effect; inactive means flat fitted curve, though single readings scatter.

Holding throughout (experiment): qHTS profiling for inhibitors of Plasmodium falciparum proliferation (AID 504749); further: nearly all actives have a fitted effect of over 60% in size
Common to all, as to conditions: P. falciparum in erythrocytes, SYBR Green DNA, 72 h; series mostly up to 28.7 µM

One test has as its system P94_40. The procedure, abridged: (§1)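 Readout was DNA-dye fluorescence from lysed cultures, ex 485/em 535 nm. Parasitized red cells had grown 72 h with compound; data scaled between 0.29 uM artemisinin and DMSO wells and corrected using vehicle-only plates.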
In a further test the test system is PAD. The procedure, abridged: as §1
A further test relates to PC15. The procedure, abridged:
as §1

The next test has as its system PC26. The procedure, abridged:
as §1

For another test, the system named is PC49. The procedure, abridged: as §1
Another test relates to SC27B. A digest of the protocol:
as §1

Another test deals with TAB109. The procedure, abridged: as §1
Another test has as its system TAB113. The procedure, abridged: as §1
In another test the test system is TAB165. The procedure, abridged: as §1
Another test deals with W2. A digest of the protocol: as §1
Potency means the concentration at half of the fitted maximal effect.

As for `FC(F)OC(F)(F)C(F)Cl` (stereo not given), the Potency entry in the test on P94_40, in the test on PAD, in the test on PC15, with PC26, with PC49 and with SC27B was “inactive” throughout. Besides, the Potency entry in the test on TAB109, with TAB113, in the test on TAB165 and in the test with W2 was “inactive” throughout.

As to `O=[N+]([O-])C(Br)(CO)CO`, the Potency result with P94_40, in the test on PAD, with PC15, in the test on PC26, with PC49 and in the test on SC27B was “inactive” in each case. Besides, the Potency result with TAB109, in the test with TAB113 and in the test on TAB165 was “inactive” in each case.

`CCC(N)Cc1c[nH]c2ccccc12` (stereo not given): the Potency result in the test with P94_40, with PAD, in the test with PC15, with PC26, in the test on PC49 and in the test on SC27B was “inactive” throughout. In addition, the Potency result in the test with TAB109, with TAB113, in the test with TAB165 and in the test with W2 was “inactive” each time.

`CCOC(=O)c1ccccc1C(=O)OCC`: the Potency result with P94_40, in the test with PAD, in the test with PC15, in the test on PC26, in the test with PC49 and with SC27B was “inactive” each time. Further, the Potency result in the test with TAB109, with TAB113, with TAB165 and in the test on W2 was “inactive” each time.

Take `CC(C)(O)C1C2OC(=O)C1C1(O)CC3OC34C(=O)OC2C14C` (stereo not given): the Potency result in the test with P94_40, in the test with PAD, in the test on PC15, with PC26, with PC49 and in the test with SC27B was “inactive” each time. The Potency entry in the test on TAB109, with TAB113, in the test on TAB165 and with W2 was “inactive” throughout.

Take `O=C(NCNC(=O)NC1C(=O)NC(=O)N1CO)NC1C(=O)NC(=O)N1CO` (stereo not given): the Potency entry with P94_40, in the test with PAD, with PC15, in the test with PC26, with PC49 and in the test on SC27B was “inactive” each time. Besides, the Potency entry in the test with TAB109, in the test with TAB113, in the test on TAB165 and with W2 was “inactive” in each case.

For the compound `c1ccc2sc(SNC3CCCCC3)nc2c1`, the Potency entry with P94_40, with PAD, in the test on PC15, in the test on PC26, in the test on PC49 and in the test with SC27B was “inactive” each time. Further, the Potency entry in the test on TAB109, in the test with TAB113 and in the test with TAB165 was “inactive” in each case.

Consider `CNC(C)C(O)c1ccc(O)cc1` (stereo not given), for which the Potency result with P94_40, with PAD, in the test on PC15, in the test with PC26, in the test with PC49 and in the test on SC27B was “inactive” throughout. In addition, the Potency result in the test on TAB109, with TAB113, with TAB165 and with W2 was “inactive” in each case.

In the case of `CCC1(CC)C(=O)NC(=O)N(C)C1=O`, the Potency entry in the test on P94_40, in the test on PAD, in the test on PC15, in the test with PC26, in the test on PC49 and with SC27B was “inactive” throughout. Besides, the Potency entry in the test with TAB109, in the test on TAB113 and with TAB165 was “inactive” each time.

On to `Clc1ccc(Cl)cc1`, for which the Potency result in the test on P94_40, in the test with PAD, with PC15, in the test on PC26, with PC49 and in the test with SC27B was “inactive” each time. Further, the Potency entry in the test on TAB109, in the test on TAB113, in the test with TAB165 and in the test with W2 was “inactive” throughout.

`O=[N+]([O-])c1ccccc1`: the Potency entry in the test with P94_40, with PAD, in the test with PC15, in the test on PC26, with PC49 and in the test with SC27B was “inactive” in each case. Further, the Potency entry in the test on TAB109, with TAB113, in the test on TAB165 and in the test on W2 was “inactive” each time.

In the case of `CCCCCCCCCC(=O)O[C@H]1CC[C@H]2[C@@H]3CCC4=CC(=O)CC[C@]4(C)[C@H]3CC[C@]12C`, the Potency result in the test with P94_40, in the test on PAD, with PC15, in the test on PC26, with PC49 and in the test on SC27B was “inactive” in each case. Further, the Potency entry in the test with TAB109, in the test on TAB113 and in the test on TAB165 was “inactive” in each case.

Regarding `C[C@H]1CC[C@@H]2[C@@H](C)[C@H]3[C@H](C[C@H]4[C@@H]5CC=C6CC(O[C@@H]7O[C@H](CO)[C@H](O)[C@H](O[C@@H]8O[C@H](CO)[C@@H](O)[C@H](O)[C@H]8O)[C@H]7O[C@H]7O[C@@H](C)[C@H](O)[C@@H](O)[C@H]7O)CC[C@]6(C)[C@H]5CC[C@]34C)N2C1` (stereo not given in full), the Potency entry with P94_40, in the test with PAD, with PC15, in the test on PC26, in the test with PC49 and in the test on SC27B was “inactive” in each case. The Potency result with TAB109, with TAB113 and in the test with TAB165 was “inactive” each time.

Regarding `c1csc(C2(N3CCCCC3)CCCCC2)c1`, the Potency entry in the test with P94_40, in the test on PAD, in the test with PC15, in the test on PC26, in the test with PC49 and in the test with SC27B was “inactive” in each case. The Potency result in the test with TAB109, in the test with TAB113 and in the test on TAB165 was “inactive” each time. For the same compound, the Potency in the test on W2 was 9.53 µM (active).

With `O=C1CN(O)C(c2ccccc2)=c2cc(Cl)ccc2=N1`, the Potency result with P94_40, in the test on PAD, in the test with PC15, in the test with PC26, in the test on PC49 and with SC27B was “inactive” throughout. Also, the Potency entry in the test on TAB109, in the test with TAB113, in the test with TAB165 and in the test on W2 was “inactive” each time.

On to `[O]=[Cr](=[O])([OH])[O][Cr](=[O])(=[O])[OH]`, for which the Potency result in the test with P94_40, in the test on PAD, with PC15, in the test on PC26, with PC49 and with SC27B was “inactive” in each case. The Potency entry in the test with TAB109, in the test with TAB113, with TAB165 and with W2 was “inactive” throughout.

As for `CC(Cc1ccccc1)NC=O` (stereo not given), the Potency entry in the test on P94_40, in the test with PAD, in the test on PC15, with PC26, in the test with PC49 and in the test on SC27B was “inactive” throughout. The Potency result in the test with TAB109, in the test with TAB113, in the test with TAB165 and with W2 was “inactive” throughout.

For `c1ccc2cc(CC3=NCCN3)ccc2c1`, the Potency entry in the test on P94_40, in the test with PAD, in the test on PC15, in the test on PC26, in the test on PC49 and in the test on SC27B was “inactive” each time. For the same compound, the Potency result with TAB109, in the test on TAB113, in the test with TAB165 and with W2 was “inactive” each time.

With `O=C1CCCCC1CN1CCCCC1` (stereo not given), the Potency entry with P94_40, in the test on PAD, in the test with PC15, in the test with PC26, in the test on PC49 and with SC27B was “inactive” each time. Moreover, the Potency entry in the test on TAB109, with TAB113, with TAB165 and in the test on W2 was “inactive” throughout.

`COCC(C)N(C(=O)CCl)c1c(C)csc1C` (stereo not given): the Potency result in the test with P94_40, with PAD, with PC15, in the test on PC26, in the test with PC49 and with SC27B was “inactive” throughout. In addition, the Potency result in the test on TAB109, in the test on TAB113, in the test with TAB165 and in the test on W2 was “inactive” each time.

With `Oc1cc(Cl)c(Cl)cc1Cl`, the Potency entry with P94_40, in the test with PAD, in the test with PC15, with PC26, in the test with PC49 and in the test on SC27B was “inactive” throughout. Further, the Potency entry in the test with TAB109, in the test on TAB113, in the test with TAB165 and in the test with W2 was “inactive” in each case.

As to `C[C@]12CCC(=O)C[C@@H]1CC[C@@H]1[C@@H]2CC[C@]2(C)[C@@H](O)CC[C@@H]12`, the Potency result with P94_40, in the test on PAD, with PC15, in the test on PC26, with PC49 and in the test with SC27B was “inactive” each time. Also, the Potency entry with TAB109, with TAB113, in the test with TAB165 and with W2 was “inactive” throughout.

In the case of `N#CC1(N2CCCCC2)CCCCC1`, the Potency entry with P94_40, in the test on PAD, with PC15, in the test on PC26, in the test with PC49 and with SC27B was “inactive” in each case. Also, the Potency entry in the test on TAB109, in the test on TAB113, in the test on TAB165 and in the test with W2 was “inactive” in each case.
